Experimental data published in the supplement of paper PMC6555819.

Tests used:
Test in all cases: PBM binding z-score (relative to random genomic background probes); higher = stronger binding; sequences stand for … in GC…GCGATTGACAGCGTAGAATGAAGG
[1] = tested on: RARb homodimer (NR concentration 270 nM)
Procedure, shortened: (§1)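 The probes on custom Agilent 4×180K protein-binding microarrays were double-stranded, with 34-nt variable regions bearing direct-repeat seeds, single-nucleotide variants, half-site ablations and random human genomic background sequences. Incubation lasted 1 h with ligand-free nuclear receptor dimers in PBS pH 7.4, 2% milk, 0.02% Triton X-100, 1 mM DTT, 0.2 mg/mL BSA and 0.4 mg/ml salmon testes DNA. Antibodies against each partner (one per run) detected bound dimers, and fluorescence scans were regression-normalized. Binding z-scores take the random background probes as reference.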

[2] = tested on: RARg:RXRa (NR concentration 270 nM, RXRa partner concentration 90 nM)
Procedure, shortened: as §1

[3] = tested on: RARg homodimer (NR concentration 270 nM)
Procedure, shortened: as §1

[4] = tested on: RXRa DBDmut IVT, anti-RXR (DBD mutation: RXRa K156A/R161A, NR concentration 90 nM)
Procedure, shortened: as §1

[5] = tested on: RXRa homodimer (NR concentration 180 nM)
Procedure, shortened: as §1

[6] = tested on: THRa:RXRa (NR concentration 90 nM, RXRa partner concentration 90 nM)
Procedure, shortened: as §1

[7] = tested on: THRa homodimer (NR concentration 90 nM)
Procedure, shortened: as §1

[8] = tested on: VDR homodimer (NR concentration 270 nM)
Procedure, shortened: as §1

Sequence | PBM binding z-score [1] | PBM binding z-score [2] | PBM binding z-score [3] | PBM binding z-score [4] | PBM binding z-score [5] | PBM binding z-score [6] | PBM binding z-score [7] | PBM binding z-score [8]
TCATGTAGGTAAACAGGTGAAAGTCCGTAAGTTA | 0.722 | 0.133 | 0.0838 | 0.975 | 0.516 | 0.578 | 0.226 | -0.0362
ACTATTAGTTGACTTAGGGGAACCGATACGACGC | 0.325 | 0.568 | 0.663 | 1.15 | 0.583 | 1.11 | 0.616 | 0.357
CGTCCATGGTCAAAGGTCAGTGAAGAGATGACGG | 4.5 | 5.6 | 5.53 | 0.569 | 5.87 | 2.73 | -0.0105 | 0.771
GCTGCTAGGTCAGGTCGGTCAGCTAACGGGTACG | 3.44 | 3.03 | 4.28 | 0.46 | 1.23 | 2.48 | 0.932 | 0.733
CCTTACGGGTCACTGAAAGGTTATAGCATTTGGA | 4.08 | 6.85 | 4.86 | 1.54 | 5.63 | 3.44 | 0.371 | 1.14
GCGACTGGGGCATAGCAGGTTACCATAAGGTTGG | 1.04 | 0.402 | 0.629 | -0.432 | 0.456 | 2.44 | -0.122 | -0.335
GCGACTGGGGCATCAACAGGTTACCATAACTTAA | 1.25 | 0.983 | 0.509 | 0.306 | 0.415 | 0.721 | -0.0396 | -0.142
AGAATGAGGTTACCAAAGATCATGGAAACGCTTG | 0.797 | 2.26 | 1.87 | 1.21 | 2.81 | 3.03 | 0.729 | 0.455
ATATGTAGGTTACATCCGGCTCATTCAGGCTATG | 0.467 | 0.906 | 1.15 | 0.846 | 0.829 | 1.09 | 0.4 | 0.27
CCTATTAGTTGACCATAAGTGCAACCGAAGCTCG | 1.59 | 0.741 | 0.841 | 1.18 | 0.751 | 0.954 | 1.18 | 1.81
ATACCAAGGTGATCGGGAGGTCGTTGATACTAAC | 1.96 | 2.79 | 0.879 | 0.167 | 1.44 | 2.58 | 1.27 | 1.99
TCGAGTAGGTTATTCGGGGCATTCAGCCAACATA | 0.766 | 0.44 | 0.448 | 0.744 | 0.31 | 2.61 | 0.314 | 0.9
CAAACTAGGTCAAGGTGAAAGTCGGTTTGTGCCA | 3.45 | 3.81 | 4.95 | 1.61 | 2.82 | 3.49 | 2.52 | 0.978
CAAACTGGGTCAAGGTCAAAGTCGGTTTGTGCCA | 4.97 | 5.77 | 6.18 | 3.04 | 5.91 | 4.27 | 3.47 | 4.24
TCGCCTAGGTCATTGGGCCAGTATAGTACGCATC | 2.87 | 3.95 | 3.88 | 2.13 | 2.69 | 2.68 | 0.959 | 1.57
AGAATGCGGTTACCAAAGATCAGGGAAACGCTTG | -0.737 | 0.095 | 0.185 | -0.735 | 0.309 | -0.323 | -1.27 | -1.02
TCTAGTTGGTCAAAGATCACACACTCGAAATGCG | 0.919 | 1.57 | 0.992 | 1.48 | 1.61 | 0.536 | 0.263 | 0.452
ATCGAACGGTCGAAGGTGAGTATACCCACCCGAA | 0.62 | 0.884 | 0.957 | -1.05 | 0.717 | -0.016 | -0.481 | -0.147
ATTAGTTGGTCAGCTGAGGTCACACACAATTCGG | 4.56 | 4.39 | 4.28 | 1.58 | 4.35 | 5.05 | 5.22 | 4.18

Sequence | PBM binding z-score [1] | PBM binding z-score [2] | PBM binding z-score [3] | PBM binding z-score [4] | PBM binding z-score [5] | PBM binding z-score [6] | PBM binding z-score [7] | PBM binding z-score [8]
TTACCAAGCTGAAAGGTCGTTGATGCACGCCTTG | 1.45 | 1.06 | 0.528 | -0.0422 | 2.04 | 0.936 | -0.608 | 0.539
TCTGCTAGGCCAACGATGGTCAGCTAATCTGCTA | 0.00128 | -0.269 | 0.329 | -0.26 | -0.518 | -0.441 | -1.26 | -1.49
GGAACGAGGGCAAAGTTGACAGCATCTGTCGACG | 1.58 | 2.77 | 2.16 | 2.56 | 2.76 | 1.67 | -0.266 | 1.24
TAGCCTAGCTCATGCGGGCCAGTATAGTGTCGGC | -1.08 | -0.81 | -0.912 | -1.45 | -0.694 | -1.65 | -1.25 | -0.887
TCCCGGAGGACACGAAGGTCAGAGCTTTCCAGAG | 3.55 | 3.07 | 3.74 | 0.527 | 1.59 | 2.83 | 1.17 | 1.11
CGTCCAAGGTCATTGCTAGGTCAGTGAAAGCATT | 4.96 | 7.64 | 6.66 | 4.51 | 5.45 | 4.38 | 3.31 | 4.55
AGAACGAGGGCAATGAGATGATAGCACGGGTGGC | 0.913 | 0.982 | 1.72 | 1.59 | 0.713 | 0.651 | 0.199 | 0.718
CCTACTGGGCCAAGGTGATTGATCAGTCAAAGCA | -0.085 | -0.199 | -0.0733 | -1.43 | -0.57 | 0.355 | -0.015 | -0.782
CGGCCAAGGTCAATGCTAGGTCAGTGAAAGCATT | 4.9 | 7.57 | 6.96 | 3.65 | 5.16 | 4.29 | 2.46 | 2.22
TCTTGTAGATCAAGTAGGTTAAGAAAGCCTGAGT | 0.305 | 0.0366 | -0.106 | 0.547 | 0.304 | 0.372 | -0.238 | 0.191
ACTAGCAGGCCAAGGGTCACTCATGATTAGTCCG | 3.68 | 4.01 | 3.58 | 0.479 | 4.18 | 2.31 | 0.0224 | 1.07
GGAATGAGGGCAAAGTTGATAGCATCTGTCGACG | 1.42 | 2.19 | 1.83 | 2.73 | 2.31 | 1.89 | 0.391 | 1.75
ACTATTAGTTGAGACCAGGGCAACCGATAGGTTG | 0.667 | 0.276 | 0.568 | -0.232 | 0.3 | 1.79 | 0.11 | 0.0358
TTCCCAAGGTGAGCTGAGGTCGTTGATCCAACTC | 1.95 | 1.28 | 0.949 | 0.117 | 1.34 | 4.52 | 2.4 | 2.61
CTCGAAAGGTCGGTTGAGGTGAGGATACGGATAA | 2.54 | 3.23 | 2.94 | 0.698 | 2.43 | 5.04 | 2.21 | 0.231
TCTTGCAGATCAACAGGAGGTTAAGAAAGATCGA | 0.407 | 0.798 | 0.138 | 0.162 | 0.749 | 0.859 | -0.241 | -0.1
TCTTGTTGATCAAGCAGGTTAAGAAAGCCTGAGT | 0.418 | -0.0831 | -0.348 | 0.561 | 0.248 | 0.444 | -0.1 | 0.0832
ATCTCTAGGTCAAGTTCAGTGAAAGATCGATAGA | 3.89 | 4.93 | 5.92 | 2.98 | 3.73 | 3.44 | 2.16 | 3.44
GCTTGTAGATCTAGGTTAAGAAAGACTAAGCTAA | -0.325 | -0.324 | -0.326 | -0.252 | -0.074 | 0.276 | -0.767 | -0.721

Sequence | PBM binding z-score [1] | PBM binding z-score [2] | PBM binding z-score [3] | PBM binding z-score [4] | PBM binding z-score [5] | PBM binding z-score [6] | PBM binding z-score [7] | PBM binding z-score [8]
TCTTGTTGATCAATAGAGGTTAAGAAAGTGCGCT | 1.09 | 0.58 | 0.28 | 0.766 | 1.48 | 1.58 | -0.22 | 0.411
CCTATTAGTAGACCATAAGGGCAACCGAAGCTCG | 1.65 | 0.962 | 0.835 | 0.475 | 0.769 | 1.57 | 1.11 | 0.68
CCTTACGGGTCACTCCAGGTTATAGCTTCGGAGT | 3.13 | 4.36 | 4.47 | 1.65 | 4.42 | 4.92 | 0.616 | 1.61
ATATGTAGGTTATCCGGTCATTCAGTTTGCGCAT | 2.35 | 2.11 | 1.83 | 0.932 | 1.4 | 1.67 | 1.08 | 1.53
TCGAGTAGCTTAGGGGCATTCAGAATGGCGTCGA | 0.0653 | -0.284 | -0.446 | 0.27 | 0.216 | 0.657 | -0.487 | 0.282
ATCTCTAGGTAAAGTTCCGTGAAAGATCGATAGA | -0.0472 | 0.28 | 0.381 | 0.35 | 0.0302 | 0.529 | 0.224 | 0.431
TCATATAGGTAAAGGTGAAAGTTGAACGATATGA | 2.08 | 2.34 | 1.51 | 0.648 | 3.71 | 1.79 | -0.127 | 0.139
ACTAGCAGGCCAAGTTTGGGTCACTCAAACAAAG | 2.42 | 2.46 | 1.72 | -0.26 | 0.865 | 2.54 | 0.952 | 0.495
GGAACGAGTGCAAAGTTGATAGCATCTGTCGACG | -0.159 | 0.335 | 0.145 | 3.22 | 0.874 | -0.385 | -0.711 | 1.88
TCTTGTAGATCAATAGAGGTTAAGACAGTGCGCT | 1.01 | 0.969 | 0.534 | 0.854 | 1.44 | 2.36 | -0.216 | 0.0474
CCGACTAGGGCAAGGTTACCATAACGCACAGCCA | 1.42 | 1.33 | 1.66 | 0.121 | 1.08 | 1.23 | 0.242 | 0.0806
TCTCGGAGGATACGAAAGGTCAGAGCTCGACATC | 4.38 | 4.12 | 3.73 | 0.587 | 4.38 | 2.98 | 0.363 | 0.361
TCGAGTAGGTTACCAATCGGGCATTCAGCTTTCT | 0.187 | 1.32 | 0.199 | -0.0305 | 0.304 | -0.223 | -1.47 | -1.01
ATTCAAAGTTCATCTAGGTAACGTAAGATATGCT | 3.89 | 5.29 | 5.82 | 4.6 | 4.46 | 3.13 | 0.475 | 4.9
GGAACGAGGGCATTCGCGTTGATAGCATGGCGAT | 0.582 | 0.978 | 1.21 | 2.75 | 0.746 | 1.08 | -0.426 | 1.79
ATATGTAGGTTAGCTGGGGTCATTAAGACTAGGC | 3.6 | 3.87 | 3.03 | 1.83 | 5.15 | 5.26 | 3 | 4.98
CCAGACAGGTGAGAAGGCAACTCAGCCTCGATTA | 0.103 | 0.0395 | 0.271 | 0.0472 | 0.0532 | -0.202 | -0.363 | 0.221
CCTCGGAGGACAGGAGGTCAGAGCTGTCCGCTTT | 3.17 | 3.42 | 3.29 | 0.04 | 2.07 | 2.67 | 0.822 | 0.982
CTTCCAAGGTCATAGGAGGTCAGTGAAGACAGAT | 5.3 | 7 | 7.48 | 3.89 | 7.13 | 5.26 | 3.21 | 4.49
